A word on the inhibition: it is the relative decrease from the control value, in per cent.

About 1,700 (0.89%) of roughly 190,000 compounds were called active.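 How the source made its calls: active means inhibition above the mean inhibition across all screened compounds plus 3 SD (cut at about 44% in these data); inactive means the rest.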 The sample as a whole holds a higher share of actives than the screen did.

A short description of this assay: IL-6 driven STAT3 reporter inhibitors, primary screen, U3A cells, luciferase, luminescence, MLSCN library (AID 862).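 Further: 0% = DMSO only wells and 100% = 100 µM nifuroxazide control wells.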 The conditions noted are these: IL-6 STAT3-luciferase reporter, at 5.5 µM, active compounds read high, host cell line lacks STAT1.
Take `Cc1cc(NC(=O)c2cc(-c3cccs3)on2)nn1Cc1ccc(Cl)cc1`: the inhibition was 47.2% (active). Consider `CCC(=O)Nc1ccc2c(c1)nc(CCN1CCN(C)CC1)n2C`, for which the inhibition is 9.8% (inactive). Regarding `Cc1ccc(CN(C)CC(=O)Nc2cccc([N+](=O)[O-])c2)o1`, the inhibition was 5.5% (inactive). On to `S=C(NN=C1CCN(Cc2ccccc2)CC1)NC1CCCCC1`, for which the inhibition was -0.1% (inactive). Turning to `COc1ccc(OCC(=O)Nc2nnc(-c3ccco3)s2)cc1`, the inhibition is -12.3% (inactive).

Consider `O=C1CCCN1CCCNc1ncnc2c1[nH]c1ccccc12`, for which the inhibition was -56.6% (inactive). `CCOc1ccccc1NC(=O)c1cccnc1`: the inhibition was 6% (inactive). As for `Cc1ccc(S(=O)(=O)Nc2ccc3ncccc3c2)cc1`, the inhibition was 49.6% (active). Regarding `COC(=O)CCNC(=O)c1ccc2[nH]c(C)c(C)c2c1`, the inhibition was 11% (inactive). Turning to `CCOc1ccc(N2C(=O)Nc3ccccc3C2(O)C(=O)NCc2ccco2)cc1` (configuration not stated), the inhibition was 4.6% (inactive). For the compound `Cc1ccc2nc(-c3ccc(NC(=O)CN(C)S(=O)(=O)c4ccccc4)cc3)sc2c1`, the inhibition was 49.8% (active). For `CC(=O)NC(=S)NNC(=O)c1ccc(Br)cc1`, the inhibition is -0.5% (inactive). On to `CCCOC(=O)c1[nH]c2c(c1C)C(=O)CC(c1cccs1)C2` (configuration not stated), for which the inhibition was 3.8% (inactive).

`O=C(N/N=C/c1ccccc1O)/C(=C/c1ccccc1)CCO`: the inhibition is 3.8% (inactive). With `COc1ccc(NS(=O)(=O)c2ccc(NC(=O)c3ccc(N(C)S(C)(=O)=O)cc3)cc2)cc1`, the inhibition is 60.1% (active). For `Cc1ccc2nc(-c3ccc(NC(=O)c4cccnc4)cc3)oc2c1`, the inhibition is 67.9% (active).

For the compound `COC(=O)Cn1cc(/C=C/[N+](=O)[O-])c2ccccc21`, the inhibition was -0.7% (inactive). `COc1ccc(-c2noc(-c3ccc(C)cc3)n2)cc1`: the inhibition was 11.2% (inactive). As for `O=c1oc2ccccc2cc1-c1cn(-c2ccccc2)c(=S)[nH]1`, the inhibition was 108% (active). As to `Cc1ccc(CN(Cc2cccnc2)C(=S)Nc2cccc(Cl)c2C)cc1`, the inhibition was 9.3% (inactive). Take `COC(=O)c1sc(NC(=O)c2ccc(OC)cc2OC)nc1C`: the inhibition is 86% (active).

For the compound `CN(c1ccccc1)c1nc(N)c([N+](=O)[O-])c(NCc2ccco2)n1`, the inhibition is -0.4% (inactive). For the compound `O=C(Nc1ccc(N2CCN(C(=O)c3cccs3)CC2)cc1)c1cccnc1Cl`, the inhibition is 1.7% (inactive). With `CCOc1cccc(/C=N/N2C(=O)CSC2=S)c1O`, the inhibition was 2.5% (inactive). Turning to `c1ccc(Nc2nc(-c3ccncc3)cs2)nc1`, the inhibition was 9.9% (inactive). In the case of `COc1ccc(N=Cc2c(O)[nH]c3ccccc23)cc1OC`, the inhibition is 40.4% (inactive).

Take `Cn1cccc1-c1nc2ccccc2n1C`: the inhibition is 16.4% (inactive). Turning to `O=C(CN1CCN(c2ccccn2)CC1)N1CCc2ccccc21`, the inhibition is 1.6% (inactive). As to `O=c1c2ccccc2nc2n1C(CSc1ccc(F)cc1)CN2` (configuration not stated), the inhibition was -2.2% (inactive). Under `CCc1ccc(CN(C)Cc2nc(Cc3ccccc3)no2)nc1` stands -2.9% (inactive); under `CCOC(=O)CNC(=O)/C(=C\c1ccc(F)cc1)NC(=O)c1ccccc1`, 1.9% (inactive).

As for `CN(C)S(=O)(=O)c1cccc(NC(=S)N/N=C/C(=O)c2ccccc2)c1`, the inhibition was 8% (inactive). `COc1ccc(C(=O)Nc2ccc(-n3nncc3C(C)(C)C)cc2)cc1`: the inhibition was -0.3% (inactive).

Consider `COc1ccc(C(=O)Nc2ccc(S(=O)(=O)NC(C)C)cc2)cc1`, for which the inhibition is -0.4% (inactive).

`O=C(CC(=O)Nc1ccc(Cl)c(Cl)c1)N/N=C/c1ccc(O)cc1`: the inhibition is -5% (inactive). Under `O=C(Nc1ccccc1)c1ccc2c(c1)OCO2` stands 18.6% (inactive).

`O=C(NCc1cccnc1)c1nc(-c2cccs2)no1`: the inhibition is 1.9% (inactive). Regarding `CCOc1ncccc1C(=O)OCc1cn2cc(Cl)ccc2n1`, the inhibition is 12.3% (inactive).

As for `COC(=O)Cc1ccc(NC(=S)NCc2ccco2)cc1`, the inhibition was 2.5% (inactive). For the compound `CCN1CCN(CC(=O)c2cc(OC)c(OC)c(OC)c2)CC1`, the inhibition is 11.2% (inactive). With `CCCCSc1nnc(-c2ccc(C)cc2)o1`, the inhibition was 28.9% (inactive).

`O=C(Nc1ccc(Cl)cn1)c1ccc2c(c1)OCCO2`: the inhibition was 70.2% (active).

As for `CC1(C)C2CC=C(/C=N/NC(=O)c3ccc(Cl)cc3)C1C2` (configuration not stated), the inhibition was -5.9% (inactive).

With `Fc1cccc(CSc2nnc3ccc(-c4ccncc4)nn23)c1`, the inhibition is 9.1% (inactive). For `FC(F)(F)c1cccc(Nc2ncnc3ccccc23)c1`, the inhibition is 16.5% (inactive). On to `Cc1noc(C)c1COc1cccc(C(=O)Nc2cccnc2)c1`, for which the inhibition is 14.6% (inactive).

Consider `O=c1c2ccccc2nc2n1C(CSCc1cccc(C(F)(F)F)c1)CS2` (configuration not stated), for which the inhibition was 49.3% (active). Take `Cc1ccsc1C(=O)OCC(=O)c1cc(C)n(CC2CCCO2)c1C` (configuration not stated): the inhibition is 95.8% (active). Regarding `CCCN(CC(=O)Nc1ccc(C(N)=O)cc1)CC(=O)Nc1ccccc1C`, the inhibition was 3.9% (inactive).

As to `CC(C)(C)NCCCOc1ccc(Cl)cc1C(C)(C)C`, the inhibition is -0.4% (inactive). For `CCOC(=O)CSc1nc(C)cc2c1C(=O)OC2`, the inhibition is -1% (inactive). `Cc1ccc2c(=O)oc(N(C)C)nc2c1`: the inhibition was -6.4% (inactive). As to `COc1ccc(/C=C/C2=CC(C)(C)NC(=S)N2)c(OC)c1`, the inhibition is 9.7% (inactive). Consider `COc1ccc(Nc2nc(-c3ccccc3)cs2)cc1`, for which the inhibition is -10.2% (inactive).

On to `COc1ccc2oc(C)c(NC(C)=O)c2c1`, for which the inhibition is 4.1% (inactive). On to `Cc1ccsc1C(=O)OCC(=O)c1cc2ccccc2o1`, for which the inhibition was 13.5% (inactive).

On to `CC[C@H]1CN2CCc3cc(OC)c(OC)cc3[C@@H]2C[C@@H]1C[C@H]1NCCc2cc(OC)c(OC)cc21`, for which the inhibition is 101% (active).

With `O=C(NC1(C(F)(F)F)NC(=O)N(C2CCCCC2)C1=O)c1ccco1` (configuration not stated), the inhibition is 12.1% (inactive).

For the compound `COc1cccc(-c2nc3cc(C)ccc3o2)c1`, the inhibition is 45% (active). For the compound `COc1cc(/C=N/NC(=O)c2ccccc2)ccc1OS(=O)(=O)c1ccccc1`, the inhibition is 1.7% (inactive). Take `C=CCn1c(C)cc(C2=NNC(=NCC)SC2)c1C`: the inhibition is 108% (active). Consider `N=C(N)SCc1cccc2ccccc12`, for which the inhibition is 47.8% (active). As to `Cc1cccc(CSc2nnc(Cn3c(=O)sc4ccccc43)n2C)c1`, the inhibition was 5% (inactive). Consider `CCc1cc2c(SCC(=O)Nc3ncc(Cl)c(C)c3Cl)ncnc2s1`, for which the inhibition is -5.3% (inactive).

Turning to `COC(=O)c1sc(NC(=O)c2csc3c2CCCC3)nc1C`, the inhibition is -15.5% (inactive). `Cc1cccc2c(=O)n3c(nc12)CCCCC3`: the inhibition was 2.1% (inactive).

Take `Cc1cc(CNC(=O)c2cccc([N+](=O)[O-])c2)c2ccccc2n1`: the inhibition was 12.3% (inactive).
